Shown is part of a subset that was picked to be rich in hits.
FECH inh = blocks human mitochondrial ferrochelatase activity; purified FECH, Ni-mesoporphyrin absorbance 550 nm; calls only at 10 µM (by protocol); 20,000 tested, 3.3% active; AID 1671448;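 active means enzyme reaction rate more than 3 SD below the solvent-only control wells on the same plate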;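 further: lower slope than DMSO wells means FECH inhibition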
Target sequence (P22830 whole entry, looked up): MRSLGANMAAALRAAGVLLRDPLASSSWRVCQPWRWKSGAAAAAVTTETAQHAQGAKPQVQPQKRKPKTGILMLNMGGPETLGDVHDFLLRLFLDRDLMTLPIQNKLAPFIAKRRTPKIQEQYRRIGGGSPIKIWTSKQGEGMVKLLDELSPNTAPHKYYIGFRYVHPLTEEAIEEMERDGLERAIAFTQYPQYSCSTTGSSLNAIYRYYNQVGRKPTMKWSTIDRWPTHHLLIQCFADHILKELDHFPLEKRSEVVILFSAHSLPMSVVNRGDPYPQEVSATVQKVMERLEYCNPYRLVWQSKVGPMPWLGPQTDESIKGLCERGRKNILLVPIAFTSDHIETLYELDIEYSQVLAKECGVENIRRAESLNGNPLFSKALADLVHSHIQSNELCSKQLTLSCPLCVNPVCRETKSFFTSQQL
Active calls of the source: *; i = inactive; + = active, no number.

SMILES	FECH inh
CCC(=O)Nc1ccccc1-c1nnc(SCC(=O)Nc2cccc(Cl)c2Cl)[nH]c1=O	i
CCc1c(C)nc2ncnn2c1Sc1ccccc1NC(=O)c1cccc(C)c1	i
CC(C)CNC(=O)c1nc[nH]c1C(=O)NCC(C)(C)C	i
O=C(CN1C(=O)c2cccnc2Sc2ccccc21)NCCc1ccco1	i
Cc1ncsc1-c1ccn(CC(=O)Nc2ccnn2C2CCCCC2)n1	i
CCOc1ccccc1-c1nc(Cn2c(=O)c3cnc(-c4ccc(C)cc4)nc3n(C)c2=O)c(C)o1	i
Cc1ccc(NS(=O)(=O)c2ccc(N)c(S(N)(=O)=O)c2)cc1	+
COc1ccnc(N2CCN(C(=O)c3cn(-c4ccccc4)nn3)CC2)n1	i
CC(C)c1nc(CC2NC(=O)c3ccccc32)n(-c2ccccn2)n1 (stereo not drawn)	i
CC(C)Cn1c(CNS(=O)(=O)c2ccc(Cl)cc2)nc2cccnc21	i
COc1ccc(CN2CCCN(CC(=O)Nc3ccc4c(c3)OCCO4)S2(=O)=O)cc1	i
CCc1cc(C(=O)NCc2cc(C)cc3c(C)c(CC)[nH]c23)n(C)n1	+
Cc1nc(NC(=O)NCc2cccc(OC(F)(F)F)c2)nn1C(C)C	i
COc1cccc(-c2cc(N3CCN(S(=O)(=O)c4ccc(CC(C)C)cc4)CC3)ncn2)c1	i
O=C(c1cc(-c2ccccc2)n[nH]1)N(Cc1ccsc1)C1CC1	i
O=C1CC(=O)Nc2cc(S(=O)(=O)N3CCN(c4ccc(F)cc4)CC3)ccc2N1	+
O=C(Nc1nc2n(n1)C(c1ccccc1Cl)C=C(c1ccc(Cl)cc1)N2)c1ccco1 (stereo not drawn)	+
Cc1ccc(Nc2nc(NCC(C)O)nc3c2cnn3-c2ccccc2)cc1C (stereo not drawn)	i
Cc1ccc(C2=CC(c3ccc(Cl)cc3)n3nc(NC(=O)CCc4ccccc4)nc3N2)cc1 (stereo not drawn)	i
CCc1noc(CN(CC)C(=O)C(c2cccc(C)c2)N(C)C)n1 (stereo not drawn)	i
COc1ccc(NC(=O)CN2CCN(Cc3ccccc3C)S2(=O)=O)cc1OC	+
COc1ccccc1C1CNC(=O)c2nc(-c3n[nH]c4c3CCC4)[nH]c2C1 (stereo not drawn)	i
CCN(c1ccccc1)S(=O)(=O)c1cc(N2C(=O)CCS2(=O)=O)ccc1OC	i
O=C(CCc1ccccc1)Nc1nc2n(n1)C(c1c(F)cccc1Cl)C=C(c1ccccc1)N2 (stereo not drawn)	+
CCc1nc2nc(C)c(NC(=O)Nc3cccc(C)c3)c(=O)n2[nH]1	i
SMILES	FECH inh
CCN(C(C)=O)C1CCN(C(=O)CCn2c(C)cc3ccccc32)C1 (stereo not drawn)	i
CCc1nc2nc(C)c(NC(=O)Nc3cccc(F)c3)c(=O)n2[nH]1	i
Cc1ccc2nc(CN(C)C(=O)c3cc(C(C)C)nn3C)[nH]c2c1	i
CNC(=O)c1ccc(Cn2c(=O)c3cc(OC)c(OC)cc3n(CC(=O)NCCCOC)c2=O)cc1	+
O=C(Cc1cccc(Cl)c1)NCCn1c(-c2ccccc2)nc2cccnc21	i
COc1cc(NC(=O)C2CCN(c3ccc(-c4cccc(C)c4)nn3)CC2)cc(OC)c1	i
COCCn1c(CNC(=O)c2ccc([N+](=O)[O-])cc2)nc2cccnc21	i
Fc1ccc(-c2[nH]ncc2CNC23C[C@H]4C[C@@H](C2)CC(n2cncn2)(C4)C3)cc1	i
CCN1CCN(C(=O)c2ccc3oc(=O)n(Cc4ccc(C)cc4)c3c2)CC1	i
COc1ccc(-c2noc(CSCC(=O)NCc3ccc(C)cc3)n2)cc1OC	i
O=C1C[C@H]2CC[C@@H](CN1)N2C(=O)CCc1ccccc1	i
CCCC(=O)Nc1cc(C)nn1-c1ncnc2c1cnn2-c1cccc(Cl)c1	i
COc1ccc(OC)c(NC(=O)CN2CCCN(Cc3cccc(C)c3)S2(=O)=O)c1	+
CC[C@H]1CN(C(=O)c2cnc(N3CCN(C)CC3)nc2C)CC[C@@]1(C)O	i
CCc1c(C)nc2ncnn2c1Sc1ccc(NC(=O)c2ccccc2OC)cc1	+
Cc1ccc(NC(=O)COc2ccccc2)cc1OCc1cc(=O)n2cccc(C)c2n1	+
COc1cccc(NCc2cc(=O)n3[nH]c(NCc4ccc(F)cc4)nc3n2)c1	i
CC(C)c1nc(CCN(C)C(=O)c2ccc(Cl)cn2)no1	i
CCc1ncc(CN2CCCCC2CCc2ccc(O)cc2)cn1 (stereo not drawn)	i
Cc1cc(N(C)C)nc(N2CCN(S(=O)(=O)c3ccc(Cl)cc3)CC2)n1	i
O=C(c1nc2ccccn2c1CN1CCN2CCCC2C1)N1CCOCC1 (stereo not drawn)	i
O=C1CCS(=O)(=O)N1c1ccc(S(=O)(=O)NCCc2ccccc2)cc1	i
CCCCc1ccc(Nc2cc(-c3ccc(C)cc3)nc(C)n2)cc1	i
CC(=O)Nc1nc2n(n1)C(c1ccc(Cl)cc1)C=C(c1ccc(Cl)cc1)N2 (stereo not drawn)	i
Cc1ccc2c(c1)NC(=O)C2CC(=O)NCCN1CCCOC1=O (stereo not drawn)	i
SMILES	FECH inh
Cc1cccc2c(=O)n(CCN3CCCC(c4ccccc4)C3)cnc12 (stereo not drawn)	i
COc1cccc(CNc2c(-c3ccc4c(c3)CCCC4)c(=O)c2=O)c1	i
COc1cc(C(=O)Nc2ccccc2Sc2c(C)c(C)nc3ncnn23)cc(OC)c1OC	i
Cc1ccc(NC(=O)CN2CCCN(Cc3ccccc3)S2(=O)=O)c(Cl)c1	i
Cc1ccc(C)c(S(=O)(=O)N2CCCC(Cn3cc(CCO)nn3)C2)c1 (stereo not drawn)	i
CN1CC(=O)N(CC(=O)NCc2ccc(F)cc2)c2ccccc2C1=O	i
Cc1ccc(Nc2c(-c3ccc4c(c3)CCCC4)c(=O)c2=O)c(Cl)c1	i
COc1cccc(NCc2nc3nc4c(c(=O)n3[nH]2)CCC4)c1	+
Cn1ccn2ncc(C(=O)NCCc3ccccn3)c12	+
COc1ccc(OCC(=O)Nc2cccc(OCc3cc(=O)n4cc(Cl)ccc4n3)c2)cc1	i
COCC(NC(=O)c1cn(-c2ccccc2)nn1)c1ccnn1C (stereo not drawn)	i
Cc1cccc(NC(=O)Cc2csc(NC(=O)Nc3cccc(Cl)c3)n2)c1C	i
Cc1ccc(Cl)cc1NCc1cc(=O)n2[nH]c(-c3ccc(C(C)(C)C)cc3)nc2n1	+
COc1ccc(CN(C)Cc2cccc3cnccc23)c(OC)c1OC	i
O=C(Nc1cnc2n1CCCC2)c1ccccc1-c1ncc[nH]1	i
Cc1ccc(Nc2nc(N3CCOCC3)nc3c2cnn3-c2ccccc2)cc1C	i
CN(Cc1ccccc1)C1CCCN(C(=O)CNC(N)=O)C1 (stereo not drawn)	i
Cc1ccc(NC(=O)CN2C(=O)c3cccnc3Sc3ccccc32)cc1F	+
COc1cccc(Nc2nc(NCC(C)O)nc3c2cnn3-c2ccccc2)c1 (stereo not drawn)	i
Cn1ccn2ncc(C(=O)NCc3ccc(N4CCCC4=O)cc3)c12	i
CN(C)C1CCCN(C(=O)C23C[C@H]4C[C@@H](C2)CC(n2cncn2)(C4)C3)CC1 (stereo partly drawn)	i
Cc1cccc(N2CCN(c3ncc(NS(=O)(=O)c4cc(F)ccc4C)cc3C(=O)O)CC2C)c1 (stereo not drawn)	+
CCc1cc(CN(C)C(=O)CN2C(=O)c3ccccc3C2=O)on1	+
CCCNC(=O)c1ccccc1NC(=O)CN1c2ccc(C(C)C)cc2-c2ccccc2S1(=O)=O	i
C=C(C)COc1cccc(C(=O)N(C)C(C)c2nccs2)c1 (stereo not drawn)	i
COc1cccc(-c2cc(N3CCN(S(=O)(=O)c4ccc(OC)c(Cl)c4)CC3)ncn2)c1	i
